Data taken from ChEMBL document CHEMBL1201862, “PubChem BioAssay data set” (2004).

species: Homo sapiens; experiment: Quantitative High-Throughput Screen for Compounds Blocking the Interaction Between CBF-beta and RUNX1 for the Treatment of Acute Myeloid Leukemia: Summary. [Related pubchem assays (depositor defined):AID1477, AID504370, AID504374, AID504375]; format: functional

Potency, active:
CCOc1ccc(CN(C)CC(=O)Nc2cc(C)c(C)cc2[N+](=O)[O-])cc1.CN(C)C=O 141 nM
CN1CCCN(C(=O)/C=C/c2ccc(Cl)cc2Cl)CC1 126 nM
O=C1C2C3C=CC(C4CC34)C2C(=O)N1/N=C/c1cccs1 (stereo not given) 112 nM
N[C@@H](CCCCNC(=O)CCCC[C@@H]1SC[C@H]2NC(=O)N[C@H]12)C(=O)O 398 nM
O=C(O)c1cccc(NC(=S)N/N=C/c2cccc(O)c2)c1 141 nM
COC(=O)c1ccc(C)c(-n2c(C)cc(C=O)c2C)c1 112 nM
COC(=O)c1ccc(N=NNc2ccc(C(=O)OC)cc2)cc1 112 nM
NNc1nc2cccnc2n(CCNc2ncc(C(F)(F)F)cc2Cl)c1=O 126 nM
c1coc(-c2ccnc3ncnn23)c1 100 nM
COc1cc([N+](=O)[O-])cc(/C=N/NC(=O)c2ccc(C)nc2)c1O 141 nM
